Bioassay records (PubChem)
Shown are actives, neighbours in structure and some others; about 2.8% of the full set was active somewhere.
KDM5B inh = Primary screen for KDM5B Histone Demethylases FDH-coupled qHTS | Lysine-specific demethylase 5B (Homo sapiens), Q9UGL1 | KDM5B demethylase, FDH-coupled NADH fluorescence (FDH is formaldehyde dehydrogenase) | Potency, µM (top dose mostly 57.7 µM), actives largely listed as inhibitors | 220,000 tested, 2.6% active | AID 1347165, 2019; active means well fitted inhibition curve with a large enough effect; inconclusive means small, poorly fitted or top-dose-only effect; inactive means no such curve, though single readings can be large or run the other way; further: nearly all actives have a fitted effect of over 70% in size
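Measured: NADH fluorescence change, 30 min, RT. System: KDM5BΔAP 200 nM final, H3K4me3 peptide, α-KG, Fe(II), ascorbate, NAD⁺ plus FDH, pH 7.5 HEPES. Compounds: titrated, 10 min pre-incubation with enzyme.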
IP6K1 inh = Primary qHTS assay for small molecule inhibitors of Inositol hexaphosphate kinase 1 (IP6K1); IP6K1 kinase, ADP-Glo luminescence, 2 h; active compounds read low; activity change, % (series mostly up to about 58 µM); 140,000 tested, 0.81% active; in the data active means activity change below about -25%
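ADP-Glo luminescence measures ADP made by human IP6K1 during a 2 h RT reaction with ATP/IP6 (mix at 1.3 mM/130 uM); top library doses 57.5 and 19.1 uM final.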
Numbers stand for hits.

Results for O=C(NCC1CCN(c2cc(-c3ccc(F)cc3)[nH]n2)CC1)c1n[nH]c2c1CCCC2 ?
KDM5B inh: inactive; IP6K1 inh: inactive

What do the screens show for `CCOC(=O)[C@H]1[C@@H](O)C(=O)N(Cc2ccccc2)C12CCN(C(=O)OCc1ccccc1)CC2`?
IP6K1 inh: inactive

What do the screens show for `COCC1CN(Cc2ccc(OC)cc2)CC12CCNCC2` (centres undefined)?
KDM5B inh: inconclusive; IP6K1 inh: inactive

How did OCCC1CN(CCOc2ccc(F)cc2)CCN1CC1CCCCC1 (centres undefined) do in these assays?
KDM5B inh: inactive; IP6K1 inh: inactive

How did Cc1ccc(S(=O)(=O)CC(=O)c2ccc(F)cc2)cc1C do in these assays?
KDM5B inh: inactive

What do the screens show for `Cc1cc(C)n(CC(=O)N[C@@H]2CN(Cc3ccccn3)C[C@H]2CN(C)C)n1`?
KDM5B inh: inconclusive; IP6K1 inh: inactive

Results for COc1ccccc1-c1nc2cnccn2c1NCCC(=O)Nc1ccc2c(c1)OCO2 ?
KDM5B inh: 28µM; IP6K1 inh: inactive

How did CC(=O)Nc1cccc(-c2ncc3c(n2)OCCN(Cc2ccc(F)cc2F)C3=O)c1 do in these assays?
KDM5B inh: 32µM; IP6K1 inh: inactive

Results for CCN1C[C@H]2COc3ccc(C)cc3[C@H]2N(C(=O)CC2CCCC2)CCC1=O ?
IP6K1 inh: inactive

Results for COc1ccc(-c2nc(SC(CC(=O)NCc3ccco3)c3ccccc3)n[nH]2)cc1 (centres undefined) ?
KDM5B inh: inactive

How did C=CCCC(CN1CCCOCC1)Oc1ccc(C#N)cn1 (centres undefined) do in these assays?
KDM5B inh: inactive; IP6K1 inh: inactive

How did Cn1ncc2c(C(=O)NCc3ccc(F)cc3)cc(-c3cccnc3)nc21 do in these assays?
IP6K1 inh: inactive

Results for Cc1cnc(-c2cccnc2)n1CC1CCN(C(=O)C2CCC2)C1 (centres undefined) ?
IP6K1 inh: inactive

How did CC(=O)Nc1ccc(NC(=O)C2CC(=O)N(c3n[nH]c4cccc(F)c34)C2)cc1 (centres undefined) do in these assays?
KDM5B inh: 35µM; IP6K1 inh: inactive

How did COc1ccc(-c2cc3onc(-c4ccncc4)c3c(=O)n2C)cc1 do in these assays?
IP6K1 inh: inactive

How did COc1cccc(-c2cccc(C(=O)N3CCN(C(=O)c4cccc(Cl)c4)CC3)c2)c1 do in these assays?
IP6K1 inh: inactive

Results for O=C(Nc1ccc(Cl)cc1)C1CC(=O)N(c2n[nH]c3cccc(F)c23)C1 (centres undefined) ?
KDM5B inh: inconclusive; IP6K1 inh: inactive

Results for COc1ccccc1Oc1c(C)oc2cc(OCC(=O)Nc3ccc(C)cc3C)ccc2c1=O ?
KDM5B inh: inactive

How did COc1ccc(-c2cnc3[nH]cc(CC(=O)NC4CCC(O)CC4)c3c2)cc1 (centres undefined) do in these assays?
KDM5B inh: inconclusive; IP6K1 inh: inactive

What do the screens show for `O=C(NCc1ccc(Cl)cc1)c1cc2cccnn2n1`?
KDM5B inh: 31.6µM; IP6K1 inh: inactive

How did COc1ccc2nc([C@H]3CCN(C4CCN(C)CC4)C3)[nH]c2c1 do in these assays?
KDM5B inh: inconclusive; IP6K1 inh: inactive

How did Cc1ccccc1Nc1cc2c(nc1-c1ccccc1)nc(C(=O)NCCN(C)C)n2C do in these assays?
KDM5B inh: 35.5µM; IP6K1 inh: inactive

How did Cc1ccccc1-c1cc(-c2ccc(=O)[nH]c2)c2cncn2c1 do in these assays?
KDM5B inh: 35.5µM; IP6K1 inh: inactive

How did S=C(N/N=C1/CC2C=CCC12)NC1CCCCC1 (centres undefined) do in these assays?
KDM5B inh: inactive

What do the screens show for `O=c1n(-c2ccc(F)cc2F)nc2n1CCN([S+](=O)([O-])c1cccc(C(F)(F)F)c1)C2`?
KDM5B inh: inactive; IP6K1 inh: inactive

What do the screens show for `CNC(=O)[C@@H]1CN(C(=O)c2ccc3cc[nH]c3c2)C[C@H]1C1CCN(C)CC1`?
KDM5B inh: 20µM; IP6K1 inh: inactive

What do the screens show for `Cn1ncc(N2CCOC(CCNC(=O)c3cccnn3)C2)cc1=O` (centres undefined)?
KDM5B inh: inactive; IP6K1 inh: inactive

How did COc1ccccc1CC(=O)NCc1nnc2ccc(-c3ccccc3)nn12 do in these assays?
KDM5B inh: inactive; IP6K1 inh: inactive

How did O=C(O)Cn1ccc2cc(OCc3cccc(-c4ccccc4O)c3)cnc21 do in these assays?
KDM5B inh: inconclusive; IP6K1 inh: inactive

What do the screens show for `COc1cccc(CC(=O)N[C@@H]2CN(c3ncccn3)C[C@H]2CO)c1`?
KDM5B inh: 25.1µM; IP6K1 inh: inactive

What do the screens show for `O=C(NCc1ccc(F)cc1)c1nc(-c2cccc(C(F)(F)F)c2)c2cnccn12`?
KDM5B inh: 28.2µM; IP6K1 inh: inactive

Results for CN(C)c1cccc(C(=O)NCC2CCN(c3cc(-c4ccc(F)cc4)[nH]n3)CC2)c1 ?
KDM5B inh: 20µM; IP6K1 inh: inactive

What do the screens show for `COc1ccc(Nc2ccnc(N3CCCC(C(=O)NCCc4ccccc4F)C3)n2)cc1` (centres undefined)?
IP6K1 inh: inactive

What do the screens show for `CC1(CCCCc2ccccc2)COc2ccc(C(=O)NCc3ccncc3)cc2N1` (centres undefined)?
KDM5B inh: 32µM; IP6K1 inh: inactive

Results for Cc1cc(C)cc(-c2ccc(CN3CCCC3C(=O)N3CCOCC3)cc2)c1 (centres undefined) ?
IP6K1 inh: inactive

What do the screens show for `CC(C)NC(=O)NC1CCN(Cc2cccc(-c3ccc(F)c(F)c3)c2)CC1`?
IP6K1 inh: inactive

What do the screens show for `O=C(NC1CC(c2nnc(CO)n2C2CC2)C1)c1csc(-c2ccccc2)n1` (centres undefined)?
KDM5B inh: inactive; IP6K1 inh: inactive

Results for O[C@@H]1C[C@@H](c2nnc3n2CCN(Cc2cccc4[nH]ccc24)C3)N(Cc2ccccc2)C1 ?
KDM5B inh: 25µM; IP6K1 inh: inactive

What do the screens show for `Cc1noc(-c2ccn3c(CNC(=O)c4ccc(C)c(C)c4)nnc3c2)n1`?
KDM5B inh: inconclusive; IP6K1 inh: inactive

Results for c1ccc(CN(Cc2ccccn2)[C@@H]2C[C@@H]3CO[C@H](c4ccccc4)C[C@@H]3C2)cc1 ?
IP6K1 inh: inactive

Results for N#Cc1ccc(C(=O)NCc2nnc3ccc(-c4ccccc4)nn23)cc1 ?
KDM5B inh: inconclusive; IP6K1 inh: inactive

What do the screens show for `O=C1CC(c2noc(-c3ccc4c(c3)OCO4)n2)CN1c1ccc(Cl)cc1` (centres undefined)?
KDM5B inh: 28µM; IP6K1 inh: inactive

What do the screens show for `CC(C(=O)NCc1nnc2ccc(-c3ccccc3)nn12)c1ccccc1` (centres undefined)?
KDM5B inh: 28.2µM; IP6K1 inh: inactive

How did COc1cccc(-c2ccc(C(=O)N3CCC(C(=O)NCC(F)(F)F)CC3)cc2)c1 do in these assays?
IP6K1 inh: inactive

Results for COc1ncccc1-c1cnc2[nH]cc(CC(=O)Nc3ccccc3C)c2c1 ?
KDM5B inh: inconclusive; IP6K1 inh: inactive

Results for Cn1ccnc1C(=O)N1CCC(Cc2ccc(CCC(=O)N3CCCC3)cc2)CC1 ?
IP6K1 inh: inactive

How did O=C(NCC1CCCO1)c1ccc(-c2nnc(-c3ccccc3)o2)cc1 (centres undefined) do in these assays?
KDM5B inh: inactive

How did CSc1ccc(-c2cccc(C(=O)NCCNC(=O)c3ccc(C)cc3)c2)cc1 do in these assays?
IP6K1 inh: inactive
